Growth data for eight molecules are collected here from PubChem BioAssay (NCI).

This is part of a sample that, as a whole, favours compounds with a hit. Of some 83,000 tested, about 20% had one in any assay.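 Note: values are percent growth. 100 is the growth of untreated cells, values between 100 and 0 indicate rising inhibition; between -100 and 0 indicates cell death.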 A number with no mark means an inactive call. The source made the active and inactive calls. Rule for the calls: active = growth percent below 10; inactive = the rest.

Some test systems named below: NCI-H23 lung; NCI-H226 lung; NCI-H322M lung; HOP-62 NSCLC; NCI-H460 lung; HOP-92 NSCLC; NCI-H522 lung; A549/ATCC NSCLC; 786-0 renal; COLO 205 colon; DU-145 prostate; K-562 leukemia; MALME-3M melanoma; MDA-MB-231 breast; RXF 393 renal; SF-268 CNS; SF-539 CNS; M14 melanoma; SF-295 CNS; UACC-257 melanoma.
Holding throughout (assay): NCI-60 one-dose screen, 48 h (100 = growth as untreated, 0 = no growth, -100 = all killed)
Common to all, as to conditions: 10 µM unless noted

As for `O=C1Nc2ccc(Br)cc2C12CC(c1ccccc1)=NN2` (centres undefined), the growth was 58.7% with NCI-H23 lung; 57.3% in the test with NCI-H226 lung; 35.2% with NCI-H322M lung; 51.6% in the test on HOP-62 NSCLC; 18.1% in the test on NCI-H460 lung; 58.2% with HOP-92 NSCLC. The growth with NCI-H522 lung is 20%; in the test on A549/ATCC NSCLC, 31.6%; in the test on 786-0 renal, 46.8%; in the test with COLO 205 colon, 30.5%; in the test with DU-145 prostate, 69.9%; in the test on K-562 leukemia it was 23.8%. Besides, the growth in the test with MALME-3M melanoma was 37.9%; in the test on MDA-MB-231 breast, 50.6%; in the test on RXF 393 renal it was 61.4%; in the test with SF-268 CNS, 58.7%; in the test with SF-539 CNS it was 32.9%; with M14 melanoma, 28.2%.
Take `O=c1c2cccc3c(Nc4c(F)cccc4F)ccc(c32)c2nc3ccccc3n12`: the growth in the test with NCI-H23 lung was 85.8%; with NCI-H226 lung it was 75.1%; in the test on NCI-H322M lung, 86.8%; with HOP-62 NSCLC, 85.6%; in the test on NCI-H460 lung, 72.7%; with HOP-92 NSCLC it was 64.2%. The growth in the test on NCI-H522 lung is 83%; in the test with A549/ATCC NSCLC, 82.4%; in the test with 786-0 renal it was 100%; with COLO 205 colon, 84.9%; with DU-145 prostate it was 104%; in the test with K-562 leukemia it was 84.9%. The growth with MALME-3M melanoma was 93.8%; in the test on MDA-MB-231 breast, 82.1%; in the test with RXF 393 renal, 116%; with SF-268 CNS it was 97.8%; with SF-539 CNS it was 100%; in the test with M14 melanoma, 100%.
Take `O=C1Nc2ccccc2/C1=C/C(=N/c1nnc(-c2ccccc2)s1)c1ccccc1`: the growth with NCI-H23 lung was 45.7%; with NCI-H226 lung, 86.5%; with NCI-H322M lung it was 95.7%; with HOP-62 NSCLC, 57%; in the test on NCI-H460 lung, 88.2%; in the test with HOP-92 NSCLC, 45.4%. The growth was -59.3% (active) in the test with NCI-H522 lung; 80.2% in the test on A549/ATCC NSCLC; -19.3% (active) with 786-0 renal; 2.53% (active) with COLO 205 colon; 34.4% in the test on DU-145 prostate; 20.4% with K-562 leukemia. For the same molecule, the growth is 37.8% in the test with MALME-3M melanoma; 54.5% with MDA-MB-231 breast; 27.1% with RXF 393 renal; 60.4% in the test with SF-268 CNS; 52.7% with SF-539 CNS; 75.7% in the test with M14 melanoma.
Take `O=C1C[C@H](N2C(=O)c3ccccc3S2(=O)=O)C2CO[C@@H]1O2`: the growth with NCI-H23 lung is 89.3%; in the test with NCI-H226 lung it was 96.1%; in the test with NCI-H322M lung it was 103%; in the test on HOP-62 NSCLC, 92.6%; in the test with NCI-H460 lung it was 103%; in the test on HOP-92 NSCLC, 98.4%. The growth in the test with NCI-H522 lung was -45.6% (active); with A549/ATCC NSCLC, 89.1%; in the test on 786-0 renal, 96.9%; in the test with COLO 205 colon it was 64.1%; with DU-145 prostate, 87.8%; in the test on K-562 leukemia, 55.6%. In addition, the growth with MALME-3M melanoma is 97.2%; in the test with MDA-MB-231 breast, 110%; in the test with RXF 393 renal, 86.8%; with SF-268 CNS it was 102%; with SF-295 CNS, 93.7%; in the test on UACC-257 melanoma, 84.3%. The growth with M14 melanoma is 84.2%.
`CCOC(=O)c1ccc2c(c1)nc(/C=C/c1ccc(Cl)cc1)n2-c1cc(C(C)(C)C)[nH]n1`: the growth is 77.6% in the test on NCI-H23 lung; 44.5% with NCI-H226 lung; 48.7% with NCI-H322M lung; 43.1% with HOP-62 NSCLC; 59% in the test on NCI-H460 lung; 48.2% with HOP-92 NSCLC. Besides, the growth in the test with NCI-H522 lung was 52.2%; in the test with A549/ATCC NSCLC it was 32.8%; with 786-0 renal it was 42.7%; in the test with COLO 205 colon, 62.5%; in the test with DU-145 prostate, 74.1%; with K-562 leukemia, 19.1%. The growth in the test with MALME-3M melanoma was 61.2%; in the test with MDA-MB-231 breast, 52.5%; with RXF 393 renal, 21.3%; with SF-268 CNS, 54.6%; in the test with SF-295 CNS, 56.2%; with UACC-257 melanoma it was 67%. Also, the growth in the test with M14 melanoma was 83.4%.
`O=C(NCc1cccc(C(F)(F)F)c1)[C@H](CCC(=O)N1CCN(C2CCCCC2)CC1)N1C(=O)[C@@H](N2C(=O)OC[C@@H]2c2ccccc2)[C@H]1/C(Cl)=C/c1ccccc1`: the growth in the test with NCI-H23 lung is 68.4%; in the test on NCI-H226 lung it was 73.2%; in the test with NCI-H322M lung it was 36.4%; in the test on HOP-62 NSCLC it was 55.6%; with NCI-H460 lung it was 47.8%; with HOP-92 NSCLC it was 32.6%. The growth in the test with NCI-H522 lung was 33.7%; in the test with A549/ATCC NSCLC it was 37.7%; in the test on 786-0 renal, 49.9%; in the test on COLO 205 colon, 40.7%; in the test with DU-145 prostate, 60.7%; in the test with K-562 leukemia it was 31.5%. Also, the growth with MALME-3M melanoma was 47.8%; with MDA-MB-231 breast, 33.1%; in the test on RXF 393 renal, 52.2%; in the test on SF-268 CNS, 31%; in the test with SF-295 CNS it was 46.5%; with UACC-257 melanoma, 24.9%. Further, the growth with M14 melanoma was 37.9%.
As to `O=C1c2cccnc2C(=O)c2c1c(C(=O)OCCN1CCCCC1)c1ccccn21`, the growth was -53.2% (active) in the test with NCI-H23 lung; -15.3% (active) in the test with NCI-H226 lung; -81.7% (active) in the test with NCI-H322M lung; -34.5% (active) in the test with HOP-62 NSCLC; -16.7% (active) in the test on NCI-H460 lung; 12.5% in the test with HOP-92 NSCLC. The growth in the test with NCI-H522 lung was -64.5% (active); in the test on A549/ATCC NSCLC, -46.6% (active); in the test on 786-0 renal it was -45.9% (active); with COLO 205 colon, -70.3% (active); in the test with DU-145 prostate it was -89.7% (active); in the test on K-562 leukemia it was -40.9% (active). Moreover, the growth was -74.3% (active) in the test on MALME-3M melanoma; -27.9% (active) in the test with MDA-MB-231 breast; -44.5% (active) in the test with RXF 393 renal; -19.8% (active) in the test on SF-268 CNS; -37% (active) with SF-295 CNS; -75% (active) in the test on UACC-257 melanoma. The growth with M14 melanoma was -20.8% (active).
With `CNCCCn1c2c(c3ccc([N+](=O)[O-])cc3c1=O)C(=O)c1cc(OC)cnc1-2`, the growth with NCI-H23 lung is -55.4% (active); in the test with NCI-H226 lung, -81.5% (active); in the test with NCI-H322M lung it was -5.51% (active); in the test with HOP-62 NSCLC it was -33.4% (active); in the test on NCI-H460 lung, -70.4% (active); in the test on HOP-92 NSCLC, -7.43% (active). In addition, the growth with NCI-H522 lung was -29% (active); in the test with A549/ATCC NSCLC it was -82% (active); in the test on 786-0 renal it was -78.5% (active); with COLO 205 colon, -13.2% (active); in the test with DU-145 prostate, 0.657% (active); in the test with K-562 leukemia, -28.9% (active). Further, the growth in the test with MALME-3M melanoma was -69.2% (active); with MDA-MB-231 breast it was -51.9% (active); with RXF 393 renal, -90.5% (active); with SF-268 CNS, 0.163% (active); with SF-295 CNS, -13.2% (active); with UACC-257 melanoma it was -23.1% (active). Also, in the test with M14 melanoma, the growth was -13.1% (active).
